Here are results for 38 molecules from PubChem BioAssay (NCI).

Molecules are shown by their SMILES. The panel holds about 83,000 compounds, 20% with a hit somewhere; the sample as a whole holds those more often.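 Interpretation: 100, growth as untreated; towards 0, rising growth inhibition; 0, no net growth; 0 to -100, cell death. Compounds scoring below 10 were considered active.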 Values without a mark were called inactive. Calls of active or inactive are those of the source.

The first test deals with UACC-62 melanoma. In words: NCI-60 one-dose screen, 48 h (100 = growth as untreated, 0 = no growth, -100 = all killed). The note with it: 10 µM unless noted.
For the molecule `COC(=O)[C@]12CC[C@@H](C)[C@H](C)[C@@H]1C1=CC[C@@H]3[C@@]4(C)C(C=O)=C[C@@](C)(COC(C)=O)[C@@H]4[C@H](O)C[C@@]3(C)[C@]1(C)CC2`, the growth was -46.7% (active).

`CCc1c2c(nc3ccc(OC(=O)OCc4ccc(B5OC(C)(C)C(C)(C)O5)cc4)cc13)-c1cc3c(c(=O)n1C2)COC(=O)[C@]3(O)CC`: the growth was -80.8% (active).

As to `N#Cc1c(N2CCNCC2)nc2sc3cc(Cl)c(Cl)cc3n2c1=N`, the growth was 82.6%.

As for `Cc1ccc(/C=C/c2c(C(=O)/C=C/c3ccc(C(F)(F)F)cc3)c(C)nc3ccccc23)cc1`, the growth is -45.8% (active).

On to `COc1ccc2c(c1)[nH]c(=O)c1c3cccnc3cn21`, for which the growth was 16.5%.

As for `COc1ccc2c(c1)C(=O)/C(=C/c1cccc(OCC(=O)Nc3nc(C)c(C)s3)c1)O2`, the growth was 47.1%.

Consider `COc1cccc(-c2nn(-c3ccccc3)cc2-c2ccnc(NCCNC(=O)c3ccccc3)c2)c1`, for which the growth was 57.2%.

Turning to `COC(=O)/C=C1\S/C(=N\NS(=O)(=O)c2ccc(C)cc2)N(c2ccccc2)C1=O`, the growth is 95.2%.

As for `Cc1ccc(-c2cc3c(cc2O)C2CCCCC2(N2CCOCC2)O3)cc1` (stereo unspecified), the growth was 71.2%.

On to `CCOc1ccccc1-c1cc(-c2cccs2)c(C#N)c(=O)[nH]1`, for which the growth is 63.7%.

Take `N#Cc1nc(C#N)c(Sc2ccccc2)c(Sc2ccccc2)c1Sc1ccccc1`: the growth is -57.2% (active).

For the molecule `CCN1CCN(c2cc(C)nc(NCc3cc(Nc4ccnc5cc(Cl)ccc45)ccc3F)n2)CC1`, the growth is 86.3%.

Regarding `Cn1ccc2c(c1=O)C(=O)c1nccc3c1c-2nc1ccccc13`, the growth is 91.7%.

As to `COC1=CC(=O)C[C@@H](C)[C@]12Oc1c(Cl)c(OC)cc(OC)c1C2=O`, the growth is 73.3%.

`O=C1CCc2c(sc3[nH]c(=S)n(-c4ccc(OC(F)(F)F)cc4)c(=O)c23)C1`: the growth is 10.8%.

For the molecule `COc1cc(C(=O)/C=C/c2c(-c3ccc(F)cc3)nc3sc(C)cn23)cc(OC)c1OC`, the growth is 23.1%.

In the case of `Cc1nn(-c2ccccc2)c(Oc2ccc(Cl)cc2)c1/C=N\N=c1/sc2ccccc2n1C`, the growth was 70.8%.

Turning to `COC(=O)c1ccc(C2Nc3ccc(S(=O)(=O)Nc4ccc(C)c(C)c4)cc3C3OCCC23)cc1` (stereo unspecified), the growth is 65.3%.

As to `CCCCCCCCn1ccc2cc(NC(=O)Cn3cc(CN4CCCC4)nn3)ccc21`, the growth was -82.1% (active).

As to `O=S(=O)(Nc1cccc(Cl)c1)c1ccc(-c2cnc(C3CC3)o2)cc1`, the growth is 29.2%.

With `COc1ccc(-c2nc(SC(C)C)nc(NNC(N)=S)c2C#N)cc1`, the growth was 22.2%.

Regarding `Cc1cc(NCc2cc(Nc3ccnc4cc(Cl)ccc34)ccc2F)nc(N2CCN(C)CC2)n1`, the growth is -63.8% (active).

As to `Cc1ccc2nc(C)c(-c3nnc(SCc4ccc(C#N)cc4)o3)n2c1`, the growth was 74.4%.

As to `CCN1C(=O)N(CC)C2Nn3c(s/c(=C\c4ccc(Cl)cc4Cl)c3=O)=NC21` (stereo unspecified), the growth was 41.1%.

Turning to `C[n+]1cc2cc(C(N)=O)[nH]c3c(=N)c(Cl)c(N)c1c23`, the growth was 78%.

On to `CCc1ccccc1-n1c(-c2ccc(Cl)cc2)cc(-c2ccc(Cl)cc2)c(C#N)c1=O`, for which the growth is 84.8%.

Regarding `Cc1ccc2nc(NC(=O)CSc3nc(-c4ccccc4)c(C#N)c(=O)n3Cc3ccccc3)sc2c1`, the growth is 53.5%.

On to `COc1ccc(C2=Nc3c(N)ncnc3NC(c3ccc4c(c3)OCO4)C2)cc1` (stereo unspecified), for which the growth was 80.6%.

As to `Clc1ccc(-c2c3ccc(=[N+]4CCCCC4)cc-3oc3cc(N4CCCCC4)ccc23)cc1`, the growth is -87.1% (active).

Consider `CCCCN(CCCC)CC(C)(C)C(O)c1ccc(OC)c2ccccc12` (stereo unspecified), for which the growth was 56.1%.

As to `C(=N\Nc1ncc(-c2cc3cc4c(cc3o2)OCO4)s1)/c1ccco1`, the growth is 88.8%.

For the molecule `O=C(c1ccccc1)c1c(/C=C/c2ccccc2)nc2ccccc2c1/C=C/c1ccc(Br)cc1`, the growth was 82%.

`Cc1cc(NCc2cc(Nc3ccnc4cc(Cl)ccc34)ccc2F)nc(N2CCN(c3ccccc3)CC2)n1`: the growth is 70.6%.

On to `O=[N+]([O-])c1ccc(N2c3ccncc3Sc3ccncc32)cc1`, for which the growth was 93.2%.

Turning to `COc1cc(C2CC(=O)Nc3c2c(C)nn3-c2nc3ccccc3[nH]2)c(OC)c(OC)c1OC` (stereo unspecified), the growth was 40.7%.

As for `Cc1c2c(c(C)c3c1oc1cc(O)ccc13)C(=O)N(CCN1CCCCC1)C2=O`, the growth was 99.2%.

Regarding `COCN1CCC2N(COC)CCC3N(COC)CCC1N23` (stereo unspecified), the growth was 94.3%.

Take `Cc1cc(C)c(-c2c(C)cc(C)cc2CBr)c(CBr)c1`: the growth is 70.9%.

For a further test, the system named is LOX IMVI melanoma. The test is described as above. As to conditions: 10 µM unless noted.
For the molecule `COC(=O)[C@]12CC[C@@H](C)[C@H](C)[C@@H]1C1=CC[C@@H]3[C@@]4(C)C(C=O)=C[C@@](C)(COC(C)=O)[C@@H]4[C@H](O)C[C@@]3(C)[C@]1(C)CC2`, the growth was -99.1% (active).

Consider `CCc1c2c(nc3ccc(OC(=O)OCc4ccc(B5OC(C)(C)C(C)(C)O5)cc4)cc13)-c1cc3c(c(=O)n1C2)COC(=O)[C@]3(O)CC`, for which the growth is -67.8% (active).

On to `N#Cc1c(N2CCNCC2)nc2sc3cc(Cl)c(Cl)cc3n2c1=N`, for which the growth was 93.5%.

Take `Cc1ccc(/C=C/c2c(C(=O)/C=C/c3ccc(C(F)(F)F)cc3)c(C)nc3ccccc23)cc1`: the growth was -87.3% (active).

On to `COc1ccc2c(c1)[nH]c(=O)c1c3cccnc3cn21`, for which the growth was 33.1%.

Take `COc1ccc2c(c1)C(=O)/C(=C/c1cccc(OCC(=O)Nc3nc(C)c(C)s3)c1)O2`: the growth is -63.9% (active).

In the case of `COc1cccc(-c2nn(-c3ccccc3)cc2-c2ccnc(NCCNC(=O)c3ccccc3)c2)c1`, the growth was 68.7%.

For `COC(=O)/C=C1\S/C(=N\NS(=O)(=O)c2ccc(C)cc2)N(c2ccccc2)C1=O`, the growth was 98.7%.

As for `Cc1ccc(-c2cc3c(cc2O)C2CCCCC2(N2CCOCC2)O3)cc1` (stereo unspecified), the growth was 87.1%.

As to `CCOc1ccccc1-c1cc(-c2cccs2)c(C#N)c(=O)[nH]1`, the growth is 86.6%.

For the molecule `N#Cc1nc(C#N)c(Sc2ccccc2)c(Sc2ccccc2)c1Sc1ccccc1`, the growth is -79.2% (active).

`CCN1CCN(c2cc(C)nc(NCc3cc(Nc4ccnc5cc(Cl)ccc45)ccc3F)n2)CC1`: the growth was 8.07% (active).

Consider `Cn1ccc2c(c1=O)C(=O)c1nccc3c1c-2nc1ccccc13`, for which the growth is -98.4% (active).

With `COC1=CC(=O)C[C@@H](C)[C@]12Oc1c(Cl)c(OC)cc(OC)c1C2=O`, the growth is 80.8%.

On to `O=C1CCc2c(sc3[nH]c(=S)n(-c4ccc(OC(F)(F)F)cc4)c(=O)c23)C1`, for which the growth was 20.6%.

Consider `COc1cc(C(=O)/C=C/c2c(-c3ccc(F)cc3)nc3sc(C)cn23)cc(OC)c1OC`, for which the growth is 25.1%.

On to `Cc1nn(-c2ccccc2)c(Oc2ccc(Cl)cc2)c1/C=N\N=c1/sc2ccccc2n1C`, for which the growth was 93.3%.

In the case of `COC(=O)c1ccc(C2Nc3ccc(S(=O)(=O)Nc4ccc(C)c(C)c4)cc3C3OCCC23)cc1` (stereo unspecified), the growth was 93%.

Consider `CCCCCCCCn1ccc2cc(NC(=O)Cn3cc(CN4CCCC4)nn3)ccc21`, for which the growth is -85.1% (active).

Regarding `O=S(=O)(Nc1cccc(Cl)c1)c1ccc(-c2cnc(C3CC3)o2)cc1`, the growth was 35.4%.

Take `COc1ccc(-c2nc(SC(C)C)nc(NNC(N)=S)c2C#N)cc1`: the growth is 40.2%.

On to `Cc1cc(NCc2cc(Nc3ccnc4cc(Cl)ccc34)ccc2F)nc(N2CCN(C)CC2)n1`, for which the growth is -86.6% (active).

Turning to `Cc1ccc2nc(C)c(-c3nnc(SCc4ccc(C#N)cc4)o3)n2c1`, the growth was 93.2%.

Consider `CCN1C(=O)N(CC)C2Nn3c(s/c(=C\c4ccc(Cl)cc4Cl)c3=O)=NC21` (stereo unspecified), for which the growth was 42.9%.

For the molecule `C[n+]1cc2cc(C(N)=O)[nH]c3c(=N)c(Cl)c(N)c1c23`, the growth was 64.2%.

As for `CCc1ccccc1-n1c(-c2ccc(Cl)cc2)cc(-c2ccc(Cl)cc2)c(C#N)c1=O`, the growth is 82.4%.

In the case of `Cc1ccc2nc(NC(=O)CSc3nc(-c4ccccc4)c(C#N)c(=O)n3Cc3ccccc3)sc2c1`, the growth is 83.1%.

Regarding `COc1ccc(C2=Nc3c(N)ncnc3NC(c3ccc4c(c3)OCO4)C2)cc1` (stereo unspecified), the growth was 94%.

In the case of `Clc1ccc(-c2c3ccc(=[N+]4CCCCC4)cc-3oc3cc(N4CCCCC4)ccc23)cc1`, the growth was -70.2% (active).

In the case of `CCCCN(CCCC)CC(C)(C)C(O)c1ccc(OC)c2ccccc12` (stereo unspecified), the growth is 66.6%.

For the molecule `C(=N\Nc1ncc(-c2cc3cc4c(cc3o2)OCO4)s1)/c1ccco1`, the growth was -48.8% (active).

With `O=C(c1ccccc1)c1c(/C=C/c2ccccc2)nc2ccccc2c1/C=C/c1ccc(Br)cc1`, the growth was 90.6%.

In the case of `Cc1cc(NCc2cc(Nc3ccnc4cc(Cl)ccc34)ccc2F)nc(N2CCN(c3ccccc3)CC2)n1`, the growth was -84.6% (active).

`O=[N+]([O-])c1ccc(N2c3ccncc3Sc3ccncc32)cc1`: the growth is 81.7%.

Turning to `COc1cc(C2CC(=O)Nc3c2c(C)nn3-c2nc3ccccc3[nH]2)c(OC)c(OC)c1OC` (stereo unspecified), the growth is 67.7%.

As to `Cc1c2c(c(C)c3c1oc1cc(O)ccc13)C(=O)N(CCN1CCCCC1)C2=O`, the growth is 95.4%.

In the case of `COCN1CCC2N(COC)CCC3N(COC)CCC1N23` (stereo unspecified), the growth is 101%.

Turning to `Cc1cc(C)c(-c2c(C)cc(C)cc2CBr)c(CBr)c1`, the growth was 53%.
